What all share (assay): PBM; 200 nM protein, PBS
Holding throughout (details): dsDNA, one strand shown

In assay [1] the target is T1, VENTX (Homo sapiens, UniProt O95231 78-163, R121Q).
T1 sequence: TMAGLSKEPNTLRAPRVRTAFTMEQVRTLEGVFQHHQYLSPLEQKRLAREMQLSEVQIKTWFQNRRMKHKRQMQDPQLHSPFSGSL

In assay [2] the target is T2, VENTX (Homo sapiens, UniProt O95231 78-163).
T2 sequence: T1 sequence with Q44R

For assay [3], the target named is T3, VENTX (Homo sapiens, UniProt O95231 78-163, Y115F).
T3 sequence: T1 sequence with Y38F, Q44R

For assay [4], the target named is ALX3 (Homo sapiens, UniProt O95076 139-225, N203Q).
Chain of ALX3 (Homo sapiens, UniProt O95076 139-225, N203Q) (O95076 139-225 N203Q): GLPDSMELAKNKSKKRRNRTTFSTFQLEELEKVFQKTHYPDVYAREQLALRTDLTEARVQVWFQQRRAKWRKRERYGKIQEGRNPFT
The target in assay [5] is ALX3 (Homo sapiens, UniProt O95076 139-225).
Chain of ALX3 (Homo sapiens, UniProt O95076 139-225) (O95076 139-225): as the sequence (O95076 139-225 N203Q) above, with Q65N counted along it
The target in assay [6] is VAX1 (Homo sapiens, UniProt Q5SQQ9 86-172).
Chain of VAX1 (Homo sapiens, UniProt Q5SQQ9 86-172) (Q5SQQ9 86-172): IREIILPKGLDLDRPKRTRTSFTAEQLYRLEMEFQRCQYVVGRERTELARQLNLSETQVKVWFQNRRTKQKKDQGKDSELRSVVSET
The target of assay [7] is ALX3 (Homo sapiens, UniProt O95076 139-225, L168Q).
Chain of ALX3 (Homo sapiens, UniProt O95076 139-225, L168Q) (O95076 139-225 L168Q): as the sequence (O95076 139-225 N203Q) above, with L30Q, Q65N counted along it
Assay [8] concerns the target ALX3 (Homo sapiens, UniProt O95076 139-225, L168V).
For assay [9], the target named is VAX1 (Homo sapiens, UniProt Q5SQQ9 86-172, T142I).
Chain of VAX1 (Homo sapiens, UniProt Q5SQQ9 86-172, T142I) (Q5SQQ9 86-172 T142I): as the sequence (Q5SQQ9 86-172) above, with T57I counted along it
The target in assay [10] is ALX3 (Homo sapiens, UniProt O95076 139-225, N203S).
Chain of ALX3 (Homo sapiens, UniProt O95076 139-225, N203S) (O95076 139-225 N203S): as the sequence (O95076 139-225 N203Q) above, with Q65S counted along it
The target of assay [11] is VAX1 (Homo sapiens, UniProt Q5SQQ9 86-172, K157R).
Chain of VAX1 (Homo sapiens, UniProt Q5SQQ9 86-172, K157R) (Q5SQQ9 86-172 K157R): as the sequence (Q5SQQ9 86-172) above, with K72R counted along it
In assay [12] the target is HOXA2 (Homo sapiens, UniProt O43364 129-215, R185T).
Chain of HOXA2 (Homo sapiens, UniProt O43364 129-215, R185T) (O43364 129-215 R185T): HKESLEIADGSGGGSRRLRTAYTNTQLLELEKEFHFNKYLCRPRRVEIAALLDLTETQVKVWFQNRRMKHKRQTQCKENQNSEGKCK
Assay [13] addresses HOXA2 (Homo sapiens, UniProt O43364 129-215, R185K).
Assay [14] addresses HOXA2 (Homo sapiens, UniProt O43364 129-215, Y150S).
Assay [15] deals with HOXA2 (Homo sapiens, UniProt O43364 129-215).
Chain of HOXA2 (Homo sapiens, UniProt O43364 129-215) (O43364 129-215): as the sequence (O43364 129-215 R185T) above, with T57R counted along it
Assay [16] has as its target HOXB6 (Homo sapiens, UniProt P17509 132-218, K202E).
The target in assay [17] is HOXB6 (Homo sapiens, UniProt P17509 132-218).
Chain of HOXB6 (Homo sapiens, UniProt P17509 132-218) (P17509 132-218): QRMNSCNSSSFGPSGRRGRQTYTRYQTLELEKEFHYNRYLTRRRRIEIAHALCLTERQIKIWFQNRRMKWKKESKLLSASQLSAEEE
Assay [18] deals with ALX1 (Homo sapiens, UniProt Q15699 118-204, L144V).
Chain of ALX1 (Homo sapiens, UniProt Q15699 118-204, L144V) (Q15699 118-204 L144V): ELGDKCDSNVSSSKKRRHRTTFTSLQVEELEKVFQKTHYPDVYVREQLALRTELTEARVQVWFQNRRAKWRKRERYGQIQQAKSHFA
In assay [19] the target is ALX1 (Homo sapiens, UniProt Q15699 118-204, L144R).
Chain of ALX1 (Homo sapiens, UniProt Q15699 118-204, L144R) (Q15699 118-204 L144R): as the sequence (Q15699 118-204 L144V) above, with V27R counted along it
For assay [20], the target named is ALX1 (Homo sapiens, UniProt Q15699 118-204).
Chain of ALX1 (Homo sapiens, UniProt Q15699 118-204) (Q15699 118-204): as the sequence (Q15699 118-204 L144V) above, with V27L counted along it
Assay [21] deals with T4, NKX2-6 (Homo sapiens, UniProt A6NCS4 118-204).
T4 sequence: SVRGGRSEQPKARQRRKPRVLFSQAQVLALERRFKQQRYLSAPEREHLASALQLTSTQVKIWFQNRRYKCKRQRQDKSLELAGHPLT

Assay [22] deals with T5, NKX2-6 (Homo sapiens, UniProt A6NCS4 118-204, F151L).
T5 sequence: T4 sequence with F34L

Assay [23] has as its target HOXA4 (Homo sapiens, UniProt Q00056 201-287, R217L).
The target of assay [24] is MSX2 (Homo sapiens, UniProt P35548 130-214, R199I).
Chain of MSX2 (Homo sapiens, UniProt P35548 130-214, R199I) (P35548 130-214 R199I): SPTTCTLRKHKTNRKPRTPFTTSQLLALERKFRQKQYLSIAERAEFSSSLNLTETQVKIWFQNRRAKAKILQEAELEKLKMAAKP
Assay [25] deals with MSX2 (Homo sapiens, UniProt P35548 130-214).
Chain of MSX2 (Homo sapiens, UniProt P35548 130-214) (P35548 130-214): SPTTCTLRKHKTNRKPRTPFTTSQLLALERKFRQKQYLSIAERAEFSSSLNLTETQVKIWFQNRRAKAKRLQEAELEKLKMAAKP
For assay [26], the target named is MSX2 (Homo sapiens, UniProt P35548 130-214, F161Y).
Chain of MSX2 (Homo sapiens, UniProt P35548 130-214, F161Y) (P35548 130-214 F161Y): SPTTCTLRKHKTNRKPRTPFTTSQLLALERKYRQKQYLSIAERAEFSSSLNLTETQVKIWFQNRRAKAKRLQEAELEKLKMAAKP
The target in assay [27] is T6, PAX4 (Homo sapiens, UniProt O43316 9-242, F177V).
T6 sequence: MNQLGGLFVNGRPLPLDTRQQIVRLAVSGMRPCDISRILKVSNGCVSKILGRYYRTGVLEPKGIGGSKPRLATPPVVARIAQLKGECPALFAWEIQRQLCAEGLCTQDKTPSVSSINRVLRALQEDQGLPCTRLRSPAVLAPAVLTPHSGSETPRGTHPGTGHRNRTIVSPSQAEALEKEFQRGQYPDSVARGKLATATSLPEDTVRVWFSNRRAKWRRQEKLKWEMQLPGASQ

The target in assay [28] is T7, PAX4 (Homo sapiens, UniProt O43316 9-242, R227W).
T7 sequence: T6 sequence with V169F, R219W

Positions count from the first letter of the chain named.

Our source for the binding signal values is paper PMC11006913.

Chain of ALX3 (Homo sapiens, UniProt O95076 139-225, L168V) (O95076 139-225 L168V): as the sequence (O95076 139-225 N203Q) above, with L30V, Q65N counted along it
Chain of HOXA2 (Homo sapiens, UniProt O43364 129-215, R185K) (O43364 129-215 R185K): as the sequence (O43364 129-215 R185T) above, with T57K counted along it
Chain of HOXA2 (Homo sapiens, UniProt O43364 129-215, Y150S) (O43364 129-215 Y150S): as the sequence (O43364 129-215 R185T) above, with Y22S, T57R counted along it
Chain of HOXA4 (Q00056 201-287 R217L): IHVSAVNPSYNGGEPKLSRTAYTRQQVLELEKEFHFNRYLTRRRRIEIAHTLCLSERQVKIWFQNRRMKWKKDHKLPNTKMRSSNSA
Chain of HOXB6 (Homo sapiens, UniProt P17509 132-218, K202E) (P17509 132-218 K202E): as the sequence (P17509 132-218) above, with K71E counted along it

For AGCGTGCC, the binding signal in [1] is 8.06 upbm affinity estimate (log intensity, higher = more binding, comparable within an allelic series); in [2] it was 7.96 upbm affinity estimate (log intensity, higher = more binding, comparable within an allelic series); in assay [3], 8.06 upbm affinity estimate (log intensity, higher = more binding, comparable within an allelic series); in assay [4] it was 7.73 upbm affinity estimate (log intensity, higher = more binding, comparable within an allelic series); in assay [5], 7.88 upbm affinity estimate (log intensity, higher = more binding, comparable within an allelic series); in assay [6], 7.14 upbm affinity estimate (log intensity, higher = more binding, comparable within an allelic series). Besides, the binding signal was 7.81 upbm affinity estimate (log intensity, higher = more binding, comparable within an allelic series) in [7]; 7.81 upbm affinity estimate (log intensity, higher = more binding, comparable within an allelic series) in [8]; 7.18 upbm affinity estimate (log intensity, higher = more binding, comparable within an allelic series) in assay [9]; 7.76 upbm affinity estimate (log intensity, higher = more binding, comparable within an allelic series) in assay [10]; 7.13 upbm affinity estimate (log intensity, higher = more binding, comparable within an allelic series) in assay [11].
Turning to CACTAATG, the binding signal was 11.7 upbm affinity estimate (log intensity, higher = more binding, comparable within an allelic series) in [1]; 12.3 upbm affinity estimate (log intensity, higher = more binding, comparable within an allelic series) in [2]; 11.6 upbm affinity estimate (log intensity, higher = more binding, comparable within an allelic series) in [3]; 12.1 upbm affinity estimate (log intensity, higher = more binding, comparable within an allelic series) in assay [12]; 13.2 upbm affinity estimate (log intensity, higher = more binding, comparable within an allelic series) in [13]; 10.9 upbm affinity estimate (log intensity, higher = more binding, comparable within an allelic series) in assay [14]. For the same sequence, the binding signal in assay [15] is 12.1 upbm affinity estimate (log intensity, higher = more binding, comparable within an allelic series).
Turning to CCGCTGGC, the binding signal in [1] was 7.68 upbm affinity estimate (log intensity, higher = more binding, comparable within an allelic series); in assay [2], 7.51 upbm affinity estimate (log intensity, higher = more binding, comparable within an allelic series); in [3], 7.74 upbm affinity estimate (log intensity, higher = more binding, comparable within an allelic series); in [16] it was 8.89 upbm affinity estimate (log intensity, higher = more binding, comparable within an allelic series); in assay [6] it was 6.67 upbm affinity estimate (log intensity, higher = more binding, comparable within an allelic series); in assay [9] it was 7.05 upbm affinity estimate (log intensity, higher = more binding, comparable within an allelic series). Also, the binding signal was 6.73 upbm affinity estimate (log intensity, higher = more binding, comparable within an allelic series) in assay [11] and 8.76 upbm affinity estimate (log intensity, higher = more binding, comparable within an allelic series) in assay [17].
On to CGATTAAC, for which the binding signal is 11.4 upbm affinity estimate (log intensity, higher = more binding, comparable within an allelic series) in assay [1]; 12.4 upbm affinity estimate (log intensity, higher = more binding, comparable within an allelic series) in assay [2]; 11.3 upbm affinity estimate (log intensity, higher = more binding, comparable within an allelic series) in assay [3].
Take CAGGGGGG: the binding signal in assay [1] was 8.13 upbm affinity estimate (log intensity, higher = more binding, comparable within an allelic series); in [2], 8.11 upbm affinity estimate (log intensity, higher = more binding, comparable within an allelic series); in assay [3], 8.09 upbm affinity estimate (log intensity, higher = more binding, comparable within an allelic series); in assay [4], 7.62 upbm affinity estimate (log intensity, higher = more binding, comparable within an allelic series); in [5], 7.33 upbm affinity estimate (log intensity, higher = more binding, comparable within an allelic series); in assay [7] it was 7.58 upbm affinity estimate (log intensity, higher = more binding, comparable within an allelic series). Moreover, the binding signal in [8] was 7.5 upbm affinity estimate (log intensity, higher = more binding, comparable within an allelic series); in assay [10], 7.6 upbm affinity estimate (log intensity, higher = more binding, comparable within an allelic series).
As for GCCCCGGC, the binding signal is 8.07 upbm affinity estimate (log intensity, higher = more binding, comparable within an allelic series) in [1]; 7.98 upbm affinity estimate (log intensity, higher = more binding, comparable within an allelic series) in [2]; 7.96 upbm affinity estimate (log intensity, higher = more binding, comparable within an allelic series) in assay [3]; 6.69 upbm affinity estimate (log intensity, higher = more binding, comparable within an allelic series) in [18]; 6.67 upbm affinity estimate (log intensity, higher = more binding, comparable within an allelic series) in assay [19]; 6.32 upbm affinity estimate (log intensity, higher = more binding, comparable within an allelic series) in [20].
On to ACGCCGCC, for which the binding signal in assay [1] was 8.33 upbm affinity estimate (log intensity, higher = more binding, comparable within an allelic series); in [2] it was 8.43 upbm affinity estimate (log intensity, higher = more binding, comparable within an allelic series); in assay [3], 8.35 upbm affinity estimate (log intensity, higher = more binding, comparable within an allelic series); in assay [21], 9.13 upbm affinity estimate (log intensity, higher = more binding, comparable within an allelic series); in assay [22] it was 9.22 upbm affinity estimate (log intensity, higher = more binding, comparable within an allelic series).
Turning to AAATATCT, the binding signal in [1] was 9.87 upbm affinity estimate (log intensity, higher = more binding, comparable within an allelic series); in [2] it was 10 upbm affinity estimate (log intensity, higher = more binding, comparable within an allelic series); in [3], 9.74 upbm affinity estimate (log intensity, higher = more binding, comparable within an allelic series).
Turning to CATTAGCG, the binding signal in assay [1] was 11.8 upbm affinity estimate (log intensity, higher = more binding, comparable within an allelic series); in [2] it was 12.7 upbm affinity estimate (log intensity, higher = more binding, comparable within an allelic series); in assay [3], 11.6 upbm affinity estimate (log intensity, higher = more binding, comparable within an allelic series); in assay [12], 12.3 upbm affinity estimate (log intensity, higher = more binding, comparable within an allelic series); in assay [23], 11.4 upbm affinity estimate (log intensity, higher = more binding, comparable within an allelic series); in [13] it was 13.1 upbm affinity estimate (log intensity, higher = more binding, comparable within an allelic series). The binding signal in assay [14] was 10.7 upbm affinity estimate (log intensity, higher = more binding, comparable within an allelic series); in assay [15], 12.1 upbm affinity estimate (log intensity, higher = more binding, comparable within an allelic series).
Regarding CCAGCTGC, the binding signal is 8.15 upbm affinity estimate (log intensity, higher = more binding, comparable within an allelic series) in [1]; 8.27 upbm affinity estimate (log intensity, higher = more binding, comparable within an allelic series) in [2]; 8.21 upbm affinity estimate (log intensity, higher = more binding, comparable within an allelic series) in assay [3]; 7.42 upbm affinity estimate (log intensity, higher = more binding, comparable within an allelic series) in assay [6]; 7.3 upbm affinity estimate (log intensity, higher = more binding, comparable within an allelic series) in [9]; 7.2 upbm affinity estimate (log intensity, higher = more binding, comparable within an allelic series) in assay [11].
As for CGTCCTCC, the binding signal was 8.1 upbm affinity estimate (log intensity, higher = more binding, comparable within an allelic series) in assay [1]; 8.19 upbm affinity estimate (log intensity, higher = more binding, comparable within an allelic series) in assay [2]; 8.16 upbm affinity estimate (log intensity, higher = more binding, comparable within an allelic series) in assay [3]; 6.55 upbm affinity estimate (log intensity, higher = more binding, comparable within an allelic series) in assay [18]; 6.64 upbm affinity estimate (log intensity, higher = more binding, comparable within an allelic series) in assay [19]; 6.6 upbm affinity estimate (log intensity, higher = more binding, comparable within an allelic series) in [20].
In the case of CCGCGGTC, the binding signal in assay [1] was 7.69 upbm affinity estimate (log intensity, higher = more binding, comparable within an allelic series); in [2] it was 7.87 upbm affinity estimate (log intensity, higher = more binding, comparable within an allelic series); in assay [3], 7.89 upbm affinity estimate (log intensity, higher = more binding, comparable within an allelic series); in [24], 9.33 upbm affinity estimate (log intensity, higher = more binding, comparable within an allelic series); in [25], 9.33 upbm affinity estimate (log intensity, higher = more binding, comparable within an allelic series); in assay [26], 9.33 upbm affinity estimate (log intensity, higher = more binding, comparable within an allelic series).
On to ACATATTA, for which the binding signal in [1] is 10.6 upbm affinity estimate (log intensity, higher = more binding, comparable within an allelic series); in assay [2], 11.3 upbm affinity estimate (log intensity, higher = more binding, comparable within an allelic series); in assay [3], 10.4 upbm affinity estimate (log intensity, higher = more binding, comparable within an allelic series); in [4], 8.55 upbm affinity estimate (log intensity, higher = more binding, comparable within an allelic series); in assay [27], 10.8 upbm affinity estimate (log intensity, higher = more binding, comparable within an allelic series); in [28], 11 upbm affinity estimate (log intensity, higher = more binding, comparable within an allelic series).
